Inconclusive results are not listed. Where a call stands in place of a potency, no number is given. Active and inactive are the calls of the source. Calls come from the whole dose curve.
Potency is the fitted concentration of half-maximal effect.

This experiment concerns estrogen-related receptor alpha (ERRalpha) with PGC-1alpha coactivator, human. In words: qHTS assay to identify small molecule antagonists of the estrogen related receptor signaling pathway with the pleiotropic PPARgamma coactivator (PGC) (AID 1224821). Note: nearly all actives have a fitted effect of over 50% in size. The following applies: ERR/PGC reporter cell line, luciferase, antagonist mode; series mostly up to 46.1 µM. A digest of the protocol: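 Quantitative HTS for antagonism: PGC/ERR cells received compounds after 6 h attachment and were incubated 18 h at 37 C, with luminescence (One-Glo) as the endpoint.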
In general terms: In qHTS, concentration-response curves come from the screen itself.
Turning to `CCCN1CCC[C@@H](c2cccc(O)c2)C1`, the Potency entry was “inactive”.

Take `CC1OC1P(=O)(O)O` (stereo not given): the Potency entry is “inactive”.

As to `CC(C)Oc1cccnc1N(C)C1CCN(Cc2ccccc2)CC1`, the Potency entry is “inactive”.

Regarding `COc1ccc2c(c[n+](C)c3c4cc5c(cc4ccc23)OCO5)c1OC`, the Potency was 10.6 µM (active).

For the compound `C[C@]12N[C@H](Cc3ccccc31)c1ccccc12`, the Potency entry was “inactive”.

Consider `CCCN(CCC)C1Cc2cc(OC)c(OC)cc2C1`, for which the Potency result was “inactive”.

In the case of `C[N+]1(C)CCc2cc3c(cc2[C@H]1[C@@H]1OC(=O)c2c1ccc1c2OCO1)OCO3`, the Potency result is “inactive”.

On to `CCCN1CC[C@@H]2c3cc(O)ccc3CC[C@@H]21`, for which the Potency result was “inactive”.

`CC(=O)OCC1=C(C(=O)[O-])N2C(=O)[C@@H](NC(=O)CCC[C@@H](N)C(=O)[O-])[C@H]2SC1.[Zn+2]`: the Potency entry is “inactive”.

`CC(C)(C)c1o[nH]c(=O)c1CC(N)C(=O)O` (stereo not given): the Potency entry is “inactive”.

On to `Nc1ccc(CCN2CCN(c3cccc(C(F)(F)F)c3)CC2)cc1`, for which the Potency result is “inactive”.

For `CNCCc1c[nH]c2ccc(O)cc12`, the Potency result is “inactive”.

Consider `N[C@@]1(C(=O)O)CC[C@@H](C(=O)O)C1`, for which the Potency result was “inactive”.

For the compound `CC(C)NP(=O)(NC(C)C)OP(=O)(NC(C)C)NC(C)C`, the Potency result was “inactive”.

Turning to `COc1ccc(CNC(=O)/C=C/c2ccc3[nH]cc(CCN(C)C)c3c2)cc1`, the Potency result is “inactive”.

For `CCn1cc(C(=O)O)c(=O)c2ccc(C)nc21`, the Potency entry was “inactive”.

For the compound `CC12NC(Cc3ccccc31)c1ccccc12` (stereo not given), the Potency entry was “inactive”.

As to `CCOC(=O)c1ncn2c1[C@@H]1CCCN1C(=O)c1cc(OC)ccc1-2`, the Potency result was “inactive”.

In the case of `c1ccc2c(N3CCNCC3)cccc2c1`, the Potency result was “inactive”.

Take `NC(C(=O)O)c1cc(=O)[nH]o1` (stereo not given): the Potency entry is “inactive”.
